In the library only some 2.4% were active in any assay of this set; here they are far more common.
Pol eta inh-1: DNA polymerase eta (human) inhibition; AID 588591; hit rate 1.2% among 390,000; Q9Y253; Potency, µM (series often up to 114 µM), for the others: at the top dose activity change, negative = inhibition, actives largely listed as inhibitors; recombinant Pol eta, fluorescent DNA replication assay; further: potency means the concentration at half of the fitted maximal effect; on the % scale 0 is the no-effect control and ±100 the full control effect
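Pol eta (10 nM) was preincubated with compounds for 15 min at room temperature, after which fluorescent replication substrate (50 nM final) was added to start the reaction. Fluorescence was read kinetically at 0 and 10 min.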
Pol kappa inh-1: inhibitors of human DNA polymerase kappa; Q9UBT6; purified Pol kappa, fluorescent DNA synthesis assay, 10 min; Potency, µM (titrated, usually from 107 µM), for inactives: at the highest dose activity, negative = inhibition, usual class: inhibitors; hit rate 0.53% among 400,000; AID 588579; further: potency means the concentration at half of the fitted maximal effect; on the % scale 0 is the no-effect control and ±100 the full control effect
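First, compounds were pin-transferred onto 10 nM Pol kappa. After 15 min at room temperature, substrate was added to 50 nM final. Fluorescence was then measured kinetically at 0 and 10 min.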
Pol iota inh: DNA polymerase iota (human) inhibition. Q9UNA4. Pol iota fluorescent replication assay, 10 min. Potency, µM (series often up to 115 µM), without a hit: at the top dose activity, negative = inhibition, actives largely listed as inhibitors. hit rate 1% among 390,000; further: potency means the concentration at half of the fitted maximal effect
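Fluorescent replication assay read twice, at 0 min and 10 min after adding 50 nM (final) substrate. Enzyme (10 nM) and compounds were first incubated 15 min at room temperature; enzyme-free buffer wells were negative controls.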
WRN helicase inh: blocks human WRN helicase. WRN helicase unwinding, fluorescent forked duplex, kinetic. Potency, µM (series often up to 114 µM), without a hit: at the top dose activity change, negative = inhibition, hits mostly inhibitors. Q14191. AID 651768. hit rate 0.46% among 360,000; further: potency means the concentration at half of the fitted maximal effect; on the % scale 0 is the no-effect control and ±100 the full control effect; nearly all actives have a fitted effect of over 55% in size
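Screening of the MLSMR collection measured strand separation of a quenched forked DNA duplex (100 nM) by 20 nM WRN with 2 mM ATP, all final. Compounds were preincubated with enzyme 15 min at room temperature.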
Pol beta inh: DNA polymerase beta (human) inhibition; Pol beta primer extension/strand displacement, fluorescence kinetic; Potency, µM (series often up to 114 µM), without a hit: top-dose activity change, negative = inhibition, actives largely listed as inhibitors; hit rate 1.3% among 340,000; P06746; further: potency means the concentration at half of the fitted maximal effect; on the % scale 0 is the no-effect control and ±100 the full control effect
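Curves were derived by four-parameter Hill fits of normalized qHTS data. The kinetic fluorescent primer-extension read was taken at 0 and 10 min after 50 nM substrate, following a 15 min room-temperature preincubation of 10 nM enzyme with compounds.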
FEN1 inhibitor: human FEN1 inhibition. P39748. Recombinant FEN1 flap cleavage, fluorescence, 15 min. Potency, µM (doses to about 114 µM), for inactives: top-dose activity change, negative = inhibition, most hits filed as inhibitors. hit rate 0.35% among 390,000. AID 588795; further: potency means the concentration at half of the fitted maximal effect; on the % scale 0 is the no-effect control and ±100 the full control effect; nearly all actives have a fitted effect of over 65% in size
Target sequence (P39748 whole entry, looked up): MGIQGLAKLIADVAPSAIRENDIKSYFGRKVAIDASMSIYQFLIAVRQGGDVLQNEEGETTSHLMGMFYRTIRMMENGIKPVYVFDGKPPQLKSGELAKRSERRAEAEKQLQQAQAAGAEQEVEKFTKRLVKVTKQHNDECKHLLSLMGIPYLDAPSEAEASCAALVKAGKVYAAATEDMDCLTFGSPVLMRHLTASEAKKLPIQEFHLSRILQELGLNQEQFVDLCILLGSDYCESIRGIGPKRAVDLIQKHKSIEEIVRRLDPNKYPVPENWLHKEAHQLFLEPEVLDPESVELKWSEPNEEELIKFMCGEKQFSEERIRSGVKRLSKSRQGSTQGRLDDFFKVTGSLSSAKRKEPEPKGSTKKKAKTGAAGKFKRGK
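Compounds are tested as a concentration series against 10 nM FEN1; after a 15 min room-temperature preincubation, 50 nM substrate starts cleavage, with plate reads at 0 and 15 min. Normalized responses are fitted by a Hill equation.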
GALK inh confirm: confirmation of human galactokinase (GALK) inhibitors; shares compounds with Pol eta inh-1; purified GALK, Kinase-Glo ATP depletion luminescence; Potency, µM (titrated, usually from 115 µM), inactives show at the top dose activity, negative = inhibition, actives largely listed as inhibitors; hit rate 70% among 150; AID 2015
Target sequence (P51570 whole entry, looked up): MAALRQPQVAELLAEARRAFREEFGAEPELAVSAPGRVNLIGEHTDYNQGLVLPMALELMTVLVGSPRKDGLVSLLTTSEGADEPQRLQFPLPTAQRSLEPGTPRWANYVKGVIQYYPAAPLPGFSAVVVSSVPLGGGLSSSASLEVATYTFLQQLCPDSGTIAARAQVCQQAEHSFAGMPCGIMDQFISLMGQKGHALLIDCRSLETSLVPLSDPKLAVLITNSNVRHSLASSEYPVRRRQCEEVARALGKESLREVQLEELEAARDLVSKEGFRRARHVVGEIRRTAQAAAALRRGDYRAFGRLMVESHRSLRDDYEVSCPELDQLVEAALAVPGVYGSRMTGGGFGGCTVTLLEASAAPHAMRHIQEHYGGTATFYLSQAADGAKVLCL
GALK redox cs: generates H2O2 by redox cycling, flagging GALK artifacts; Potency, µM (top dose mostly 115 µM), without a hit: at the highest dose activity change, negative = H2O2 signal, hits mostly inhibitors; hit rate 40% among 150; AID 2035; Phenol red-HRP H2O2 redox cycling, absorbance 600 nm; shares compounds with Pol eta inh-1
HEK293 tox: counter-screen for GALK inhibitors: HEK293 cell cytotoxicity; hit rate 10% among 170; HEK-293 viability, ATP luminescence (CellTiter-Glo), 24/48 h; AID 2547; Potency, µM (titrated, usually from 46.1 µM), without a hit: at the top dose activity change, negative = cytotoxicity, actives largely listed as inhibitors; shares compounds with Pol eta inh-1; further: potency means the concentration at half of the fitted maximal effect; on the % scale 0 is the no-effect control and ±100 the full control effect
Pol kappa inh-2: Pol kappa (human) inhibition, cherry-pick confirmation; shares compounds with Pol eta inh-1; purified Pol-kappa, fluorescent strand-displacement substrate; Potency, µM, most hits filed as inhibitors; hit rate 76% among 920; AID 720501; further: potency means the concentration at half of the fitted maximal effect
Pol eta inh-2: Pol eta (human) inhibition, cherry-pick confirmation. shares compounds with Pol eta inh-1. Pol eta primer extension, TAMRA/BHQ fluorescence, 10 min. Potency, µM, usual class: inhibitors. hit rate 64% among 2,600. AID 720502; further: potency means the concentration at half of the fitted maximal effect
Numbers without * were called inactive; ? = inconclusive; . = no result given; ! = a repeat was not active; [ ] = another dose, or the depositor's remark. The call rests on the fitted dose curve; in most records, active means well fitted curve in the direction sought with a large enough effect; inconclusive means small, poorly fitted or top-dose-only effect, or another doubt; inactive means no such curve, though single readings can be large; an effect the other way counts as inactive or inconclusive.

SMILES | Pol eta inh-1 | Pol kappa inh-1 | Pol iota inh | WRN helicase inh | Pol beta inh | FEN1 inhibitor | Pol eta inh-2 | others
CCOC(=O)c1c(NC(C)=O)sc2c(OCCN(CC)CC)c(Br)ccc12 | -1% | -2% | 4% | 24% | -15% | ? | .
CC(C)[C@@H]1CC[C@@H](C)C[C@@H]1P(=O)(c1ccccc1)c1ccccc1 | . | 5%[60.1 µM] | . | . | . | ? | .
Cc1ccc(C)c(NC(=O)N2CCN(C(=O)c3nsc4ccccc34)CC2)c1 | 9% | -1%[60.1 µM] | -3% | . | -1% | 15% | .
O=[N+]([O-])c1cc([N+](=O)[O-])c2oc(-c3ccccc3)c(Br)c2c1O | 25µM* | ? | ? | ? | 28µM* | 45µM* | . | GALK inh confirm=53µM*;GALK redox cs=7%;HEK293 tox=-8%
Cc1ccccc1NS(=O)(=O)c1ccc2[nH]cc(C(=O)NC(C)c3ccccc3)c(=O)c2c1 (stereo not drawn) | 25µM* | 4%[60.1 µM] | ? | . | 40µM* | -6% | ?
O=C(O)CCc1ccc(S(=O)(=O)Nc2ccc(OCc3ccccc3)cc2)cc1 | 22µM* | ? | ? | -12% | ? | 1% | 67*
COc1ccc(CNC(=O)CN2N=C(c3ccccc3)CCC2=O)c(OC)c1 | -7% | -1%[60.1 µM] | -9% | . | -1% | 0% | .
CCc1ccc(OCC(=O)N/N=C\c2ccco2)c([N+](=O)[O-])c1 | ? | 79µM* | 20µM* | ? | ? | -10% | ?
CCc1c(C)sc2nc3c(C(=O)N4CCOCC4)cc(C(=O)c4ccccc4O)cn3c(=O)c12 | -10% | -6% | 51% | -9% | 28% | 4% | .
CCOc1ccc(-c2ccc(/C=C3/C(=N)N4C(C)=CSC4=NC3=O)o2)c([N+](=O)[O-])c1 | 14µM* | ? | 40µM* | ? | 35µM* | -4% | ?
Cc1ccc(NC(=O)CCNS(=O)(=O)c2ccc3c(c2)oc(=O)n3C)cc1 | 50µM* | 89µM* | 20µM* | ? | -3% | 6% | ?
Cn1nc(C(=O)Nc2ccc(S(=O)(=O)Nc3ncccn3)cc2)ccc1=O | 28µM* | ? | ? | -31% | -23% | 4% | 67*
OC1C(Br)=Cc2ccccc21 (stereo not drawn) | . | -4% | 5% | . | . | 0% | .
CCOc1ccc(NC(=O)Cn2nc(CC)n3c(cc4sccc43)c2=O)cc1 | 8% | 16% | 2% | . | 33% | 3% | .
Cc1cc(C)cc(-c2nnc(SCC(=O)c3ccc4c(c3)OCCO4)o2)c1 | -10% | -7% | 8% | -2% | 1% | -2% | .
Cc1cc(C)cc(-n2c(SCC(=O)NCc3ccc4c(c3)OCO4)nc3ccccc3c2=O)c1 | -21% | -24% | -2% | 1% | -8% | -3% | .
CC(=O)/C(N=Nc1ccc(C(=O)O)cc1)=C(\C)O | 0% | -3% | 36% | -3% | 23% | 10% | .
COc1ccc(OCC(=O)N/N=C/c2cccn2-c2cccc(C(=O)O)c2)cc1 | 5µM* | 79µM* | 10µM* | ? | . | 5% | 30* | Pol kappa inh-2=21*
CC(=O)c1cccc(NC(=O)C(C)OC(=O)c2ccc(S(C)(=O)=O)c([N+](=O)[O-])c2)c1 (stereo not drawn) | . | 7% | -1% | . | . | -22% | .
COc1cccc(NC(=O)Cn2c(=O)c3cccn3c3ccc(F)cc32)c1 | 7% | -1% | 6% | . | 1% | 18% | .
O=C(N/N=C/C=C/c1ccc2c(c1)OCO2)c1ccc([N+](=O)[O-])cc1 | 4% | -15% | 18% | -13% | 2% | 0% | .
CC[n+]1c(/C=C/N(C)c2ccccc2)oc2ccc(Cl)cc21 | -17% | -26% | 4% | -10% | -11% | 3% | .
CC(C)c1ccc(NS(=O)(=O)c2ccc3[nH]cc(C(=O)NC4CCCCC4)c(=O)c3c2)cc1 | 35µM* | ? | ? | . | 25µM* | -12% | 76* | Pol kappa inh-2=19*
Cc1nc(Nc2nc(-c3ccccc3)cc(=O)[nH]2)nc2ccccc12 | ? | -15% | 64% | -34% | . | 25µM* | ?
O=C(Nc1cccnc1)c1cccc(-c2cc3ccccc3oc2=O)c1 | -12% | -7% | 40% | 2% | ? | -3% | .
SMILES | Pol eta inh-1 | Pol kappa inh-1 | Pol iota inh | WRN helicase inh | Pol beta inh | FEN1 inhibitor | Pol eta inh-2 | others
O=C(Nc1cccc(Cl)c1)c1c(NC(=O)C(F)(F)F)sc2c1CCCC2 | 25µM* | -32% | ? | . | ? | ? | ?
CCc1cc[n+](C2=C([O-])c3ccccc3C(=O)/C2=N\S(=O)(=O)c2cccs2)cc1 | 50µM* | -19% | ? | -32% | ? | 2% | 76*
Cc1ccc(C(=O)Nc2cccc(-c3cnc4ccccc4n3)c2)cc1 | -11% | 0%[60.1 µM] | 26% | -1% | 36% | -2% | .
CC(=Cc1ccccc1)C=C1SC(=S)N(CCCC(=O)Nc2ccc(C(=O)O)cc2)C1=O | . | . | . | -13%[57.1 µM] | . | . | .
CCN(CC)c1ccc(NC(=O)c2cccn2-c2nnc(N3CCCCC3)s2)c(C)c1 | 17% | -9% | ? | . | -23% | 4% | .
COC(=O)c1ccc(NS(=O)(=O)c2ccc3[nH]c(=O)oc3c2)cc1 | 25µM* | ? | 45µM* | 5%[11.6 µM] | 35µM* | -10% | ?
O=C1/C(=C/c2ccncc2)CCC/C1=C\c1ccncc1 | 45µM* | -18% | 10µM* | ? | -2% | -8% | ?
CCOc1cc(C2NC(=O)NC(C)=C2C(C)=O)cc(Cl)c1OCC(=O)O (stereo not drawn) | 22µM* | -28% | ? | -9%[57.1 µM] | ? | -4% | ?

Compound activity (PubChem BioAssay)
